Laboratory results taken from PubChem BioAssay AID624341 (National Center for Advancing Translational Sciences (NCATS), 2012).
Calls of active or inactive are those of the source.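 The calls were made as follows: active = potency half-inhibition concentration of 75 µM or lower; inconclusive = potency above 75 µM but under 100 µM; inactive = potency of 100 µM or higher.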

Each molecule was assayed against Ubiquitin carboxyl-terminal hydrolase 7 (Homo sapiens) (UniProt Q93009) (assay: Inhibitors of USP1/UAF1: Hit Validation in USP7 Diubiquiting Gel Assay). Settings: USP7 K63 diubiquitin cleavage, SDS-PAGE gel densitometry.
From the text: Deubiquitinating enzymes (DUBs) are a class of enzymes that can cleave isopeptide bond formed between the C-terminal carboxylate of ubiquitin and a lysine side-chain amino group on the target protein. Among them, ubiquitin specific proteases (USPs) constitute the largest DUB family. Human USPs are emerging as promising targets for pharmacological intervention because of their connection to a number of human diseases, including prostate, colon and breast cancer (1, 2), pediatric acute lymphoblastic leukemia (3), and familial cylindromatosis (4). The advantage of inhibiting USPs lies in the potential specificity of therapeutic intervention that can lead to better efficacy and reduce nonspecific side effects. In a collaboration between the University of Delaware and the NIH Chemical Genomics Center, a high-throughput screen assay was developed to screen for USP1/UAF1 inhibitors. This miniaturized assay has a fluorescent read-out and is used to screen the NIH Molecular Libraries Small Molecule Repository (MLSMR) in order to identify a small molecule that inhibits USP1. Follow-up assays have also been developed to further test the hits from the primary screen. This assay validates the hits identified from the primary screen using a USP7 diubiquiting gel assay. NIH Chemical Genomics Center [NCGC] NIH Molecular Libraries Probe Centers Network [MLPCN] MLPCN Grant: DA030552-01 Assay Submitter (PI): Zhihao Zhuang, University of Delaware 1. Priolo, C., et al. (2006) The isopeptidase USP2a protects human prostate cancer from apoptosis. Cancer Res 66, 8625-8632 2. Popov, N., et al. (2007) The ubiquitin-specific protease USP28 is required for MYC stability. Nat Cell Biol 9, 765-774 3. […]
The inhibition assay contains 5 nM USP7, 2 microM K63 linked diubiquitin, and inhibitors at varied concentrations (0.08 microM - 114 microM). […] The intensity of the individual diubiquitin and monoubiquitin band was quantified using Quantity One 4.3.1 (Biorad, Hercules, CA). The percentage of the conversion was determined and used to calculate the reaction rate. […]

Chain of Ubiquitin carboxyl-terminal hydrolase 7 (Homo sapiens) (Q93009 whole entry, looked up): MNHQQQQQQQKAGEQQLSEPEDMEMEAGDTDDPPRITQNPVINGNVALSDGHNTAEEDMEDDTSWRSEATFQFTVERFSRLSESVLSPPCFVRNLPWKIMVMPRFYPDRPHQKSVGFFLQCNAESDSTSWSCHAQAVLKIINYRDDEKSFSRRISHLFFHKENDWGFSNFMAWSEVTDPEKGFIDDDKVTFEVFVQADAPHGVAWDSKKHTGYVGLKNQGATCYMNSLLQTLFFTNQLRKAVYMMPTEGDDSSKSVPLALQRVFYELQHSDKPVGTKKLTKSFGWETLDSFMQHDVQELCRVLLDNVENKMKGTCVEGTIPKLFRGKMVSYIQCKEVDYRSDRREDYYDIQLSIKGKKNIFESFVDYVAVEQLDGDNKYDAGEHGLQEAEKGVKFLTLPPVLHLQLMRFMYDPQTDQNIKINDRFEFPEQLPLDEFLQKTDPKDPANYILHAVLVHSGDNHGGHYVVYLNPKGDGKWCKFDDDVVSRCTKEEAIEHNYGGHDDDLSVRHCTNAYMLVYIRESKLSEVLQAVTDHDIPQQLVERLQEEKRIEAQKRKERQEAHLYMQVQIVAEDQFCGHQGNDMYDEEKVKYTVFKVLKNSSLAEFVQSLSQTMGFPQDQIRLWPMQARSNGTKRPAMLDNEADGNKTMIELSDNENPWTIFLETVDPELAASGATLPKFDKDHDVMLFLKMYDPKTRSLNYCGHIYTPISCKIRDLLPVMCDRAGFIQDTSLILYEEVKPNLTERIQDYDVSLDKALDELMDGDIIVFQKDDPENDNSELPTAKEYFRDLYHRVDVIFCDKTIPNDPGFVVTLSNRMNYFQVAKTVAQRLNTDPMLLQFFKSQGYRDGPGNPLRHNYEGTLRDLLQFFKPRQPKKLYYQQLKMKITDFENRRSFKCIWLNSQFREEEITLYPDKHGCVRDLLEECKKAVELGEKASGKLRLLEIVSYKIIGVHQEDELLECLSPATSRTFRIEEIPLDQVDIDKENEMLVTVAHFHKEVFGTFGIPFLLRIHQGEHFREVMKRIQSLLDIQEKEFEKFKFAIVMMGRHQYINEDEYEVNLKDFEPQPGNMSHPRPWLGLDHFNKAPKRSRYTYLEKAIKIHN

Potency, active:
Cc1ccccc1-c1nc(NCc2cccs2)c2ccccc2n1 19.4 µM, Cc1cccc(CNc2ccnc(-c3ccccc3C(F)(F)F)n2)c1 20.9 µM, FC(F)(F)c1ccccc1-c1nc(NCc2cccs2)c2ccccc2n1 37.8 µM
